# Records with an inconclusive call do not appear. Entries that show only a call come without a potency. Active and inactive are the calls of the source. Calls follow the shape of the dose curve; as a rule, active = well fitted inhibition curve with a large enough effect; inconclusive = small, poorly fitted or top-dose-only effect; inactive = flat fitted curve, though single readings scatter.
# What was measured:
# Test in all cases: qHTS profiling for inhibitors of Plasmodium falciparum proliferation (AID 504749); also: nearly all actives have a fitted effect of over 60% in size
# Details in all cases: P. falciparum in erythrocytes, SYBR Green DNA, 72 h; series mostly up to 28.7 µM
# CP237 = tested on: CP237
# Summary of the method: (§1)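 Infected RBCs, 0.3% parasitemia/2.5% Hct final; cpd 72 h, 37 C, 5% CO2; lysis buffer with saponin/triton/SYBR Green I, o/n RT dark; FI 485/535; norm. to artemisinin (0.29 uM) and DMSO.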
# CP238 = tested on: CP238
# Summary of the method: as §1
# CP247 = tested on: CP247
# Summary of the method: as §1
# CP250 = tested on: CP250
# Summary of the method: as §1
# CP252 = tested on: CP252
# Summary of the method: as §1
# CP256 = tested on: CP256
# Summary of the method: as §1
# CP260 = tested on: CP260
# Summary of the method: as §1
# CP262 = tested on: CP262
# Summary of the method: as §1
# CP265 = tested on: CP265
# Summary of the method: as §1
# CP266 = tested on: CP266
# Summary of the method: as §1
# CP268 = tested on: CP268
# Summary of the method: as §1
# CP269 = tested on: CP269
# Summary of the method: as §1
# CP286 = tested on: CP286
# Summary of the method: as §1
# CP291 = tested on: CP291
# Summary of the method: as §1
# CP297 = tested on: CP297
# Summary of the method: as §1
# CP305 = tested on: CP305
# Summary of the method: as §1
# CP315 = tested on: CP315
# Summary of the method: as §1
# CP325 = tested on: CP325
# Summary of the method: as §1
# CP329 = tested on: CP329
# Summary of the method: as §1
# CP335 = tested on: CP335
# Summary of the method: as §1
# Potency is read from the fitted curve at half-maximal effect.
SMILES,Potency (CP237),Potency (CP238),Potency (CP247),Potency (CP250),Potency (CP252),Potency (CP256),Potency (CP260),Potency (CP262),Potency (CP265),Potency (CP266),Potency (CP268),Potency (CP269),Potency (CP286),Potency (CP291),Potency (CP297),Potency (CP305),Potency (CP315),Potency (CP325),Potency (CP329),Potency (CP335)
Nc1nc(N)c(-c2ccccc2)s1,inactive,inactive,inactive,inactive,inactive,inactive,inactive,inactive,inactive,inactive,inactive,inactive,inactive,inactive,inactive,inactive,inactive,inactive,inactive,inactive
CC(=O)NO,inactive,inactive,inactive,inactive,inactive,inactive,inactive,inactive,inactive,inactive,inactive,inactive,inactive,inactive,inactive,inactive,inactive,inactive,inactive,inactive
CCNC(=O)NCc1cccc(Cl)c1,inactive,inactive,inactive,inactive,inactive,inactive,inactive,inactive,inactive,inactive,inactive,inactive,inactive,inactive,inactive,inactive,inactive,inactive,inactive,inactive
Nc1nc(-c2ccccc2)c(Br)c(=O)[nH]1,inactive,inactive,inactive,inactive,inactive,inactive,inactive,inactive,inactive,inactive,inactive,inactive,inactive,inactive,inactive,inactive,inactive,inactive,inactive,inactive
O=C(Nc1ccc([N+](=O)[O-])cc1)Nc1ccc([N+](=O)[O-])cc1,3.98 µM (active),inactive,inactive,inactive,inactive,inactive,3.55 µM (active),inactive,inactive,inactive,inactive,inactive,3.16 µM (active),inactive,inactive,inactive,inactive,inactive,inactive,4.78 µM (active)
CCCCCCCCCCCCCCCCO,inactive,inactive,inactive,inactive,inactive,inactive,inactive,inactive,inactive,inactive,inactive,inactive,inactive,inactive,inactive,inactive,inactive,inactive,inactive,inactive
CC(=O)Nc1ccc(OCC(O)CNC(C)C)cc1 (stereo not drawn),inactive,inactive,inactive,inactive,inactive,inactive,inactive,inactive,inactive,inactive,inactive,inactive,inactive,inactive,inactive,inactive,inactive,inactive,inactive,inactive
Cc1cc(NS(=O)(=O)c2ccc(N)cc2)nc(C)n1,inactive,inactive,inactive,inactive,inactive,inactive,inactive,inactive,inactive,inactive,inactive,inactive,inactive,inactive,inactive,inactive,inactive,inactive,inactive,inactive
O=c1[nH]c(=O)n([C@H]2C[C@H](O)[C@@H](CO)O2)cc1F,inactive,inactive,inactive,inactive,inactive,inactive,inactive,inactive,inactive,inactive,inactive,inactive,inactive,inactive,inactive,inactive,inactive,inactive,inactive,inactive
CC1=C(C(=O)O)N2C(=O)[C@@H](NC(=O)[C@H](N)c3ccccc3)[C@H]2SC1,inactive,inactive,inactive,inactive,inactive,inactive,inactive,inactive,inactive,inactive,inactive,inactive,inactive,inactive,inactive,inactive,inactive,inactive,inactive,inactive
CCC1Nc2cc(Cl)c(S(N)(=O)=O)cc2S(=O)(=O)N1 (stereo not drawn),inactive,inactive,inactive,inactive,inactive,inactive,inactive,inactive,inactive,inactive,inactive,inactive,inactive,inactive,inactive,inactive,inactive,inactive,inactive,inactive
FC(F)(F)C(F)(F)C(F)(F)C(F)(F)C(F)(F)C(F)(F)C(F)(F)C(F)(F)Br,inactive,inactive,inactive,inactive,inactive,inactive,inactive,inactive,inactive,inactive,inactive,inactive,inactive,inactive,inactive,inactive,inactive,inactive,inactive,inactive
CCCN(CCC)S(=O)(=O)c1ccc(C(=O)O)cc1,inactive,inactive,inactive,inactive,inactive,inactive,inactive,inactive,inactive,inactive,inactive,inactive,inactive,inactive,inactive,inactive,inactive,inactive,inactive,inactive
Cn1c(=O)c2[nH]c(Br)nc2n(C)c1=O,inactive,inactive,inactive,inactive,inactive,inactive,inactive,inactive,inactive,inactive,inactive,inactive,inactive,inactive,inactive,inactive,inactive,inactive,inactive,inactive
CCC(CC)(CC(=O)Nc1cccc(/C=C/c2nc(C3CCC3)cs2)c1)C(=O)O,inactive,inactive,inactive,inactive,inactive,inactive,inactive,inactive,inactive,inactive,inactive,inactive,inactive,inactive,inactive,inactive,inactive,inactive,inactive,inactive
CC(=O)Nc1ccc(S(=O)(=O)Nc2ccc([N+](=O)[O-])cc2)cc1,inactive,inactive,inactive,inactive,inactive,inactive,inactive,inactive,inactive,inactive,inactive,inactive,inactive,inactive,inactive,inactive,inactive,inactive,inactive,inactive
COc1ccc(/C=N/NC(=O)c2ccncc2)cc1OC,inactive,inactive,inactive,inactive,inactive,inactive,inactive,inactive,inactive,inactive,inactive,inactive,inactive,inactive,inactive,inactive,inactive,inactive,inactive,inactive
CCOC(=O)[C@H](CCc1ccccc1)N[C@@H](C)C(=O)N1[C@H](C(=O)O)C[C@H]2CCCC[C@@H]21,inactive,inactive,inactive,inactive,inactive,inactive,inactive,inactive,inactive,inactive,inactive,inactive,inactive,inactive,inactive,inactive,inactive,inactive,inactive,inactive
CCCCC(CC)COC(=O)c1ccc(N(C)C)cc1 (stereo not drawn),inactive,inactive,inactive,inactive,inactive,inactive,inactive,inactive,inactive,inactive,inactive,inactive,inactive,inactive,inactive,inactive,inactive,inactive,inactive,inactive
CC(C)Cn1cnc2c1c(=O)n(C)c(=O)n2C,inactive,inactive,inactive,inactive,inactive,inactive,inactive,inactive,inactive,inactive,inactive,inactive,inactive,inactive,inactive,inactive,inactive,inactive,inactive,inactive
OCc1ccccn1,inactive,inactive,inactive,inactive,inactive,inactive,inactive,inactive,inactive,inactive,inactive,inactive,inactive,inactive,inactive,inactive,inactive,inactive,inactive,inactive
Nc1ccc(S(=O)(=O)Nc2cnc3ccccc3n2)cc1,inactive,inactive,inactive,inactive,inactive,inactive,inactive,inactive,inactive,inactive,inactive,inactive,inactive,inactive,inactive,inactive,inactive,inactive,inactive,inactive
O=C(O)P(=O)(O)O,inactive,inactive,inactive,inactive,inactive,inactive,inactive,inactive,inactive,inactive,inactive,inactive,inactive,inactive,inactive,inactive,inactive,inactive,inactive,inactive
CCCCNC(=O)NS(=O)(=O)c1ccc(N)cc1,inactive,inactive,inactive,inactive,inactive,inactive,inactive,inactive,inactive,inactive,inactive,inactive,inactive,inactive,inactive,inactive,inactive,inactive,inactive,inactive
CCCCC(CC)COC(=O)/C=C/c1ccc(OC)cc1 (stereo not drawn),inactive,inactive,inactive,inactive,inactive,inactive,inactive,inactive,inactive,inactive,inactive,inactive,inactive,inactive,inactive,inactive,inactive,inactive,inactive,inactive
Cc1ncc(CO)c(C=O)c1O,inactive,inactive,inactive,inactive,inactive,inactive,inactive,,inactive,,,,inactive,,,,,,,inactive
NS(=O)(=O)c1cc(C(=O)O)cc(N2CCCC2)c1Oc1ccccc1,inactive,inactive,inactive,inactive,inactive,inactive,inactive,inactive,inactive,,inactive,inactive,inactive,inactive,inactive,inactive,inactive,inactive,inactive,inactive
CC(C)(C)NC[C@H](O)COc1cccc2c1CCCC2=O,inactive,inactive,inactive,inactive,inactive,inactive,inactive,inactive,inactive,inactive,inactive,inactive,inactive,inactive,inactive,inactive,,inactive,inactive,inactive

# Source: PubChem BioAssay (NCATS)
